Measured values reported in PubChem BioAssay (NCATS).
Inconclusive results are not listed. Calls of active or inactive are those of the source. Calls come from the whole dose curve; as a rule, active = well fitted activation curve with a large enough effect; inconclusive = small, poorly fitted or top-dose-only effect; inactive = flat fitted curve, though single readings scatter.

Experiment: Cellular Toxicity (caspase-3) Hek293 (AID 664);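 note: cells exposed to compound for 16 h at 37 °C before readout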
Settings: HEK293 caspase-3 activation; caspase-3 activation: at 92.2 µM (top of the series), DMSO = 0%, 100 µM tamoxifen = 100%
Source text: NIH Chemical Genomics Center [NCGC]
NIH Molecular Libraries Screening Centers Network [MLSCN]
National Institutes of Environmental Health Sciences [NIEHS]
National Toxicology Program [NTP]
We have developed a 1536-well cell-based assay for quantitative high throughput screening (qHTS) against a number of cell lines to determine in vitro caspase 3/7 of small molecules. This particular assay uses the Hek 293 cell line which is derived from human embryonic kidney cells.
NCGC Assay Protocol Summary:
The Caspase-Glo 3/7 assay (Promega) is a homogeneous method to measure caspase-3 and caspase-7 activities in cultured cells. The quantitation of caspase 3/7 activity is based on the cleavage of a peptide-aminoluciferin substrate. After caspase cleaves the substrate the free aminoluciferin is liberated and serves as the substrate of luciferase, which generates the light. The luminescent signal is proportional to amount of caspase 3/7 activity present.
Using the Caspase-Glo 3/7 assay, the amount of caspase 3/7 activity was measured in the Hek 293 cell line with complete culture medium following compound treatment for 16 hours. The assay was performed in opaque white 1536-well plates. In the screen, tamoxifen and doxorubicin were used as positive controls. Library compounds were measured for their ability to cause the activation of caspase 3/7 in the cell line, as reflected by an increase in luminescence signal, in a concentration-dependent manner. Data were normalized to the controls for basal activity (DMSO only) and 100% stimulation (100 uM tamoxifen). AC50 values were determined from concentration-response data modeled with the standard Hill equation.
qHTS protocol for caspase 3/7 assay in Hek 293 cells
[Step] [Parameter] [Value] [Description]
2. Time; 5 hr; 37 °C incubation
4. Controls; 23 nL; Tamoxifen 0.23 uM to 100 uM & Doxorubicin 7.0 pM to 100 uM
5. Time; 16 hr; 37 °C incubation
6. Reagent; 5 uL; Caspase-Glo 3/7 reagent
7. Time; 20 min; Room Temperature
8. Detection; Luminescence; Viewlux plate reader
Keywords: caspase 3/7, apoptosis, Hek 293 cell line, luminescence, NTPHTS, NTPHTS_NCGC, NIEHS, EPA, DSSTox, MLSMR, MLSCN, NIH Roadmap, qHTS, NCGC
Potency is the fitted concentration of half-maximal effect.

| Structure (SMILES) | caspase-3 activation | Potency |
| --- | --- | --- |
| Cn1c(=O)c2c(ncn2C)n(C)c1=O | 1.65% (inactive) | – |
| COc1ccc2[nH]cc(CCNC(C)=O)c2c1 | – | inactive |
| CC(C)C(=O)Nc1ccc([N+](=O)[O-])c(C(F)(F)F)c1 | -0.751% (inactive) | – |
| COc1ccc2c(c1)c(CC(=O)O)c(C)n2C(=O)c1ccc(Cl)cc1 | 0.823% (inactive) | – |
| Nc1ccn([C@H]2CC[C@@H](CO)O2)c(=O)n1 | -1.2% (inactive) | – |
| CCC1(c2ccccc2)C(=O)NCNC1=O | 1.05% (inactive) | – |
| Cc1cn([C@H]2C[C@H](N=[N+]=[N-])[C@@H](CO)O2)c(=O)[nH]c1=O | 0.806% (inactive) | – |
| O=c1[nH]cc(F)c(=O)[nH]1 | -0.854% (inactive) | – |
| Clc1ccc(C(c2ccccc2Cl)C(Cl)Cl)cc1 (stereo unspecified) | 133% (active) | – |
| N[C@@H](Cc1c[nH]c2ccc(O)cc12)C(=O)O | -0.777% (inactive) | – |
| COc1ccc(CCN(C)CCCC(C#N)(c2ccc(OC)c(OC)c2)C(C)C)cc1OC (stereo unspecified) | 0.323% (inactive) | – |
| COc1cc2c(c(OC)c1OC)-c1ccc(OC)c(=O)cc1[C@@H](NC(C)=O)CC2 | – | inactive |
| Cc1ccc(-c2cc(C(F)(F)F)nn2-c2ccc(S(N)(=O)=O)cc2)cc1 | 1.36% (inactive) | – |
| CC(COc1ccccc1)N(CCCl)Cc1ccccc1 (stereo unspecified) | – | 31.6 µM (active) |
| Cn1c(=O)c2[nH]cnc2n(C)c1=O | -0.107% (inactive) | – |
| NS(=O)(=O)c1cc2c(cc1Cl)NCNS2(=O)=O | -1.77% (inactive) | – |
| CC(C)NCC(O)c1ccc(O)c(O)c1 (stereo unspecified) | 1.4% (inactive) | – |
| Cc1cn([C@H]2C=C[C@@H](CO)O2)c(=O)[nH]c1=O | – | inactive |
| NCCS(=O)(=O)O | 2.57% (inactive) | – |
| Nc1c2c(nc3ccccc13)CCCC2 | -0.737% (inactive) | – |
| O=c1c(-c2ccc(O)cc2)coc2cc(O)cc(O)c12 | -6.15% (inactive) | – |
